From PubChem BioAssay
The list is not random: actives were taken first. Their share in the collection is about 6.6%.
RGS4 inh: human RGS4 inhibition; P49798; Transcreener GDP fluorescence polarization, RGS4-accelerated GTP hydrolysis; Potency, µM (series often up to 114 µM), without a hit: at the top dose activity change, negative = inhibition, most hits filed as inhibitors; 390,000 tested, 0.039% active; further: on the % scale 0 is the no-effect control and ±100 the full control effect; nearly all actives have a fitted effect of over 75% in size
Target sequence (P49798 whole entry, looked up): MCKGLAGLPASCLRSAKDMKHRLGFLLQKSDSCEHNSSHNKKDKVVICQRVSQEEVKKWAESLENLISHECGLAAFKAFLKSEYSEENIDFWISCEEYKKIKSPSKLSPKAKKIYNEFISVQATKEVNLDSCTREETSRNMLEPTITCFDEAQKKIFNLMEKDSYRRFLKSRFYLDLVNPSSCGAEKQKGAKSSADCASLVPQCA
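MLSMR compounds (23 nl, pin-transferred) preincubated 10 min at room temperature with a 500nM (2x) first reagent, then RGS4 at 900nM (2x) plus Transcreener GDP mix added; fluorescence polarization (620/688 nm) read before and after 90 min at 30 °C.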
MCF10A rerep: inducers of DNA re-replication in MCF 10A breast cells | MCF 10A DNA re-replication, Hoechst nuclear intensity, 48 h | Potency, µM (highest dose often 46.1 µM), for inactives: at the highest dose activity, positive = re-replication, actives largely listed as activators | 350,000 tested, 2.9% active; further: % of control where 0% means no effect; nearly all actives have a fitted effect of over 50% in size
KB-V1 MDR tox: KB-V1 MDR subline cytotoxicity | 400,000 tested, 3.4% active | KB-V1 MDR cells viability, CellTiter-Glo, 72 h | Potency, µM (top dose mostly 46.1 µM), most hits filed as cytotoxic; further: on the % scale 0 is the no-effect control and ±100 the full control effect; nearly all actives have a fitted effect of over 60% in size
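Luminescent ATP read-out (CellTiter-Glo, 10 min) measures survival of drug-selected KB-V1 MDR cells after 72 h, 37 degrees C compound exposure. Medium: phenol-red-free DMEM, 10% FBS. Values from fitted concentration-response curves.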
KB-3-1 cytotox: kills parental KB-3-1 adenocarcinoma cells | KB-3-1 viability, CellTiter-Glo ATP luminescence, 72 h | 400,000 tested, 1.4% active | Potency, µM (series often up to 46.1 µM), usual class: cytotoxic; further: on the % scale 0 is the no-effect control and ±100 the full control effect; nearly all actives have a fitted effect of over 60% in size
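KB-3-1 parental drug-naive adenocarcinoma cells in DMEM/10% FBS, incubated 72 h at 37 C with pin-transferred compounds across a concentration series. Viability by CellTiter-Glo luminescence; concentration-response curves fitted after normalization.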
PTAP TSG101 blk: blocks PTAP/TSG101 interaction to inhibit HIV-1 budding; Potency, µM (top dose mostly 115 µM), for inactives: at the top dose activity change, negative = inhibition, hits mostly inhibitors; 340,000 tested, under 10 active; AID 493005; Q99816; Fluorescence polarization, FITC-PTAP peptide / Tsg101 binding; active means well fitted inhibition curve with a large enough effect in the main read-out, with a control signal flat, not every such curve was filed as active; inconclusive means small, poorly fitted or top-dose-only effect, or effect the other way, or a change in a side signal; inactive means no such curve, though single readings can be large or run the other way; further: % of control where 0% means no effect
Target sequence (Q99816 whole entry, looked up): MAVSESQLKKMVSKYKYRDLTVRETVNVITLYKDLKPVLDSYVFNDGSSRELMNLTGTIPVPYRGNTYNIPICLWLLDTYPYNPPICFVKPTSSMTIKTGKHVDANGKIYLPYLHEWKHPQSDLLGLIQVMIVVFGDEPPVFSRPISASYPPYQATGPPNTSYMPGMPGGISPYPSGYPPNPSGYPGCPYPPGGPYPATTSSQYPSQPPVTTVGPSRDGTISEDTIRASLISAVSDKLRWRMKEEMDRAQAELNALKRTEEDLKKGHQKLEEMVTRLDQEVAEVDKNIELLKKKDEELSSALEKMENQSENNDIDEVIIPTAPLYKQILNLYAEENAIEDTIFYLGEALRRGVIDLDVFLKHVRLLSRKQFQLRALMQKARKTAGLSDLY
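Tsg101 binding domain (10 uM final) was mixed with compound and a FITC-labeled PTAP peptide (50 nM final) in HEPES pH 7.5 buffer with NaCl, Tween 20, EDTA and TCEP; fluorescence polarization was read after 20 min at r.t.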
SW480 rerep: induces DNA re-replication in SW480 colon adenocarcinoma cells. SW480 DNA re-replication, Hoechst DNA content imaging, 48 h. Potency, µM (titrated, usually from 46.1 µM), inactives show top-dose re-replication activation, most hits filed as activators. 340,000 tested, 1.8% active; further: % of control where 0% means no effect; nearly all actives have a fitted effect of over 55% in size
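Compounds, transferred as 23 nL by pin tool, were incubated with cells for 48 hr; DNA content per nucleus was then quantified by Hoechst staining and fluorescence plate imaging.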
Active calls of the source: *; i = inactive; u = inconclusive; x = not tested or not shown; [ ] = dose if it differs, or a comment. Unless noted, the call rests on the fitted dose curve; in most records, active means well fitted curve in the direction sought with a large enough effect; inconclusive means small, poorly fitted or top-dose-only effect, or another doubt; inactive means no such curve, though single readings can be large; an effect the other way counts as inactive or inconclusive. Potency means the concentration at half of the fitted maximal effect.

SMILES	RGS4 inh	MCF10A rerep	KB-V1 MDR tox	KB-3-1 cytotox	PTAP TSG101 blk	SW480 rerep
O=S(=O)(c1cccc2nsnc12)N1CCCC1	11%	13%	i	i	-2%	-3%
COc1cccc(N2CCN(C(=O)c3cnn(-c4ccccc4Cl)c3C3CCN(C(=O)OC(C)(C)C)CC3)CC2)c1	-33%	x	i	i	x	x
Cc1c(C(=O)NCc2ccccc2Br)oc2c1-c1[nH]ncc1CC2	-7%	x	x	x	x	x
Cc1ccc(C)c(NC(=O)c2nnn(Cc3ccc(F)cc3Cl)c2N)c1	-15%	x	i	i	x	x
O=C(/C=C/c1ccc(Cl)cc1)Nc1cccc([S+](=O)([O-])Nc2ccccc2F)c1	x	x	i	i	x	x
CS(=O)(=O)c1ccc(-c2nnc(NC(=O)c3ccc(S(=O)(=O)N4CCCC4)cc3)o2)cc1	-4%	12%	i	i	-3%	-5%
COc1ccc(C(=O)NCCc2cc3ccc(C)c(C)c3[nH]c2=O)cc1OC	-15%	27%	i	i	2%	6%
CC(=O)c1cccc(NC(=O)c2cnn(-c3cccc(C)c3)c2-n2cccc2)c1	-12%	x	i	i	x	x
N#Cc1c(N)n(CCc2ccc(F)cc2)c2nc3ccccc3nc12	-12%	u	i	i	-3%	15µM*
Cc1cccc(C)c1-n1c(SCC(=O)N2CC(=O)Nc3ccccc32)nc2ccccc2c1=O	7%	9%	18µM*	u	0%	x
Cc1oc2c(c1C(=O)c1ccc(Cl)cc1)C(=O)C(=O)c1ccccc1-2	-48%	7.3µM*	16µM*	u	0%	-4%
CC(C)(C)NC(=O)COc1ccc(CNCCc2ccccc2)cc1	-10%	-3%	u	i	4%	-9%
CCCSCCCNC(=O)C1CCN(C(=O)c2cnn(-c3ccccc3)c2-n2cccc2)CC1	13%	x	i	i	x	x
CCCc1nnc(NC(=O)CN2C(=O)c3ccccc3C2=O)s1	-3%	1%	i	i	0%	-4%
COc1ccc(NC(=O)CN(C)CC(=O)NC(=O)NC2CCCCC2)cc1	-31%	0%	i	i	-1%	-1%
CCOc1ccccc1NC(=O)Cn1cc(C(=O)c2ccc(Cl)cc2)c(=O)c2ccc(C)nc21	0%	x	i	i	x	x
CSc1ncccc1C(=O)Nc1cc(Cl)ccc1N1CCOCC1	-12%	13%	21µM*	u	-2%	5%
Nc1nc2ncccn2c1-c1ccc(F)cc1	x	x	i	i	x	x
COc1ccccc1NC(=O)CC(=O)c1cccc([N+](=O)[O-])c1	1%	16%	i	i	0%	-4%
COc1ccc(COC(=O)C2CCN(C(=O)c3ccc(Cl)cc3)CC2)cc1F	2%	15µM*	i	u	-1%	2%
CSCCC1NC2(C(=O)Nc3c(C)cc(Cl)cc32)[C@@H]2C(=O)N(C3CCCC3)C(=O)[C@H]12 (some centres not stated)	3%	27%	4.6µM*	u	-7%	u
Cn1c(=O)c2c(nc(NCCc3ccccc3)n2Cc2ccc(Cl)cc2)n(C)c1=O	11%	x	u	u	x	x
O=C(N/N=C/c1sc(N2CCCCC2)nc1-c1cccs1)C1CC1	12%[11.4 µM]	u	i	i	-1%	u
OCc1nc2ccccc2n1C/C=C/c1ccccc1	20%	15%	i	i	3%	-7%
Clc1ccc(CNc2ccc(CNc3ncn[nH]3)cc2)c(Cl)c1	16%	u	i	i	-4%	u
SMILES	RGS4 inh	MCF10A rerep	KB-V1 MDR tox	KB-3-1 cytotox	PTAP TSG101 blk	SW480 rerep
COc1ccc(C(=O)N/N=C(\c2ccccc2)c2ccccn2)cc1	6%	u	0.65µM*	i	2%	u
CC(=O)c1c(C)[nH]c(C(=O)OCc2cccc(C)c2)c1C	13%	19%	u	u	-2%	-10%
O=C(Nc1ccccc1O)c1c(O)c2c([nH]c1=O)CCCC2	21%	21µM*	i	i	-6%	16µM*
O=C(CSc1ccc2ccccc2c1)NC1CCCc2ccccc21 (configuration not stated)	-2%	9%	15µM*	i	0%	5%
Cc1cccc(Nc2nnc(SC/C(O)=C(\C#N)c3nc4ccccc4[nH]3)s2)c1	-16%	16µM*	i	u	1%	25%
CC1(C)CC(NC(=O)c2sc3cc(Cl)ccc3c2Cl)CC(C)(C)N1	16%	-26%	18µM*	u	0%	u
C/C(=N\NC(=O)c1ccc(Cl)c(Cl)c1)c1ccccn1	-2%	-24%	i	u	0%	u
CCOc1ccccc1N(C)C(=O)c1cc(S(=O)(=O)NCc2ccc(C)cc2)ccc1F	-3%	x	i	u	x	x
COc1ccc(Cl)cc1NC(=O)N1CCC(CN2CCc3ccccc3C2)CC1	23%	x	x	x	x	x
O=C(Cn1c(=O)n(Cc2nc(-c3ccccc3)no2)c(=O)c2cc3c(cc21)OCO3)Nc1ccc(Cl)cc1	19%	x	i	i	x	x
COc1ccc(CCNC(=O)CCSCc2ccccc2Cl)cc1OC	17%	x	u	i	x	x
CCOC(=O)Cn1c(-c2cccnc2)nc(-c2ccccc2)c1-c1ccccc1	11%	9%	i	i	-2%	-9%
CCOC(=O)c1cnc(SCc2ccc(C(C)(C)C)cc2)nc1N	-25%	15%	u	23µM*	3%	13%
CCOC(=O)c1cccc(NC(=O)CNS(=O)(=O)c2cccs2)c1	-10%	-1%	23µM*	i	-14%	-2%
CC(=O)N1CCCc2cc(S(=O)(=O)N3CCC(N(C)C(C)C)CC3)ccc21	-10%	x	i	i	x	x
Oc1c(Cl)cc(Cl)cc1/C=C/c1ccc2cccc(O)c2n1	-10%	6.5µM*	u	u	-3%	12µM*
O=[N+]([O-])c1ccc(Cl)c(/C=N/n2c(COc3ccccc3)n[nH]c2=S)c1	u	u	16µM*	i	-15%	u
Cc1ccc(C)c(-n2nnnc2Sc2nnnn2-c2ccccc2)c1	-23%	5.8µM*	i	u	-6%	9.2µM*
COc1ccccc1/C=C/C(=O)Nc1ccc2c(c1)OCCO2	-8%	13µM*	21µM*	5.2µM*	-5%	16µM*
Cc1ccc(S(=O)(=O)N2CCN(CC(=O)NC3CCCc4ccccc43)CC2)c(C)c1 (configuration not stated)	-1%	21%	4.1µM*	i	-12%	u
CCCCCCCCN1C(=O)[C@H](CC(=O)NCCCOCCCC)C[C@@]2(C(=O)OC)CC(C)(C)CC=C12	x	x	23µM*	18µM*	x	x
Cc1[nH]nc2oc(=O)c(CCO)c(C)c12	14%	u	i	i	-6%	16µM*
